From PubChem BioAssay (EPA / NIEHS)
The source made the active and inactive calls. How the source made its calls: active means hit-call score of the fitted dose curve at least 0.9, where 1 is the maximum; inactive means score below 0.9.

Experiments:
Conditions in all cases: mRNA level, 48 h; actives raise or lower the signal
CYP2E1 (gene 1571) = test: LTEA_HepaRG_CYP2E1: Life Technologies and Expression Analysis (LTEA) Assay for CYP2E1 using HepaRG (AID 2283485)
In short: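 HepaRG cells, plated 48 h, then exposed 48 h in serum-free induction medium to eight half-log concentrations from 100 uM in 0.5% DMSO, duplicate. CYP2E1 mRNA by qRT-PCR, normalized to ACTB/GAPDH/POLR2A; bidirectional fit versus DMSO.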

CYP4A11 (gene 1579) = test: LTEA_HepaRG_CYP4A11: Life Technologies and Expression Analysis (LTEA) Assay for CYP4A11 using HepaRG (AID 2283486)
In short: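 Human hepatic HepaRG cultures receive duplicate 48 h exposures across a concentration-response series topping at 100 uM. Expression changes in CYP4A11 are measured by qRT-PCR relative to DMSO controls.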

[1] = read-out: Cytochrome P450 3A4 (Homo sapiens) (UniProt P08684); test: LTEA_HepaRG_CYP3A4: Life Technologies and Expression Analysis (LTEA) Assay for CYP3A4 using HepaRG (AID 2283487)
In short: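 Differentiated HepaRG cells, plated 48 h, then dosed 48 h in serum-free induction medium with 0.5% DMSO, 8 half-log concentrations up to 100 uM, duplicate. CYP3A4 mRNA by qRT-PCR, normalized to ACTB/GAPDH/POLR2A; bidirectional fit versus DMSO.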

[2] = read-out: DNA damage-inducible transcript 3 (DDIT3), DDIT3 (gene 1649); test: LTEA_HepaRG_DDIT3: Life Technologies and Expression Analysis (LTEA) Assay for DNA damage-inducible transcript 3 (DDIT3) using HepaRG (AID 2283488)
In short: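 HepaRG cells, 48 h after plating, exposed 48 h in serum-free induction medium to 8 half-log concentrations up to 100 uM in 0.5% DMSO, in duplicate. DDIT3 mRNA measured by TaqMan qRT-PCR, normalized to ACTB, GAPDH and POLR2A. Fitted bidirectionally against DMSO.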

[3] = read-out: Pro-epidermal growth factor (Homo sapiens) (UniProt P01133); test: LTEA_HepaRG_EGF: Life Technologies and Expression Analysis (LTEA) Assay for Epidermal growth factor (EGF) using HepaRG (AID 2283489)
In short: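 Concentration-response mRNA assay: HepaRG cells dosed 48 h (max 100 uM, 0.5% DMSO), EGF measured by qRT-PCR and normalized to ACTB/GAPDH/POLR2A.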

[4] = read-out: Early growth response protein 1 (EGR1) transcription factor, EGR1 (gene 1958); test: LTEA_HepaRG_EGR1: Life Technologies and Expression Analysis (LTEA) Assay for Early growth response protein 1 (EGR1) transcription factor using HepaRG (AID 2283490)
In short: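 Differentiated HepaRG cells in serum-free induction medium exposed 48 hours, duplicate, to 8 half-log concentrations up to 100 uM in 0.5% DMSO. EGR1 mRNA measured by TaqMan qRT-PCR, normalized to ACTB, GAPDH, POLR2A; bidirectional fit versus DMSO.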

[5] = read-out: Cytochrome P450 3A7 (Homo sapiens) (UniProt P24462); test: LTEA_HepaRG_CYP3A7: Life Technologies and Expression Analysis (LTEA) Assay for CYP3A7 using HepaRG (AID 2283492)
In short: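 qRT-PCR of CYP3A7 in HepaRG lysates after 48 h treatment; concentration-response (8 points, max 100 uM) analysed bidirectionally relative to 0.5% DMSO controls.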

CYP3A5 (gene 1577) = test: LTEA_HepaRG_CYP3A5: Life Technologies and Expression Analysis (LTEA) Assay for CYP3A5 using HepaRG (AID 2283493)
In short: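 HepaRG cells, plated 48 h then in serum-free induction medium, dosed in duplicate for 48 h with eight half-log concentrations up to 100 uM in 0.5% DMSO. Gene mRNA by Fluidigm TaqMan qRT-PCR, normalized to ACTB, GAPDH, POLR2A.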

[6] = read-out: Fatty Acid-Binding Protein 1 (FABP1), FABP1 (gene 2168); test: LTEA_HepaRG_FABP1: Life Technologies and Expression Analysis (LTEA) Assay for Fatty Acid-Binding Protein 1 (FABP1) using HepaRG (AID 2283494)
In short: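 Differentiated human HepaRG cells exposed 48 h in serum-free induction medium to eight half-log concentrations up to 100 uM (0.5% DMSO), duplicate. FABP1 mRNA by qRT-PCR, normalised to ACTB, GAPDH, POLR2A; bidirectional fitting against DMSO.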

[7] = read-out: Cytochrome P450 4A22 (Homo sapiens) (UniProt Q5TCH4); test: LTEA_HepaRG_CYP4A22: Life Technologies and Expression Analysis (LTEA) Assay for Cytochrome P450 4A22 (CYP4A22) using HepaRG (AID 2283495)
In short: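 Concentration-response (8 points, max 100 uM, 0.5% DMSO) in human HepaRG liver cells after 48 h exposure. CYP4A22 mRNA by TaqMan qRT-PCR with housekeeping-gene normalization.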

[8] = read-out: Cytochrome P450 7A1 (Homo sapiens) (UniProt P22680); test: LTEA_HepaRG_CYP7A1: Life Technologies and Expression Analysis (LTEA) Assay for Cytochrome P450 7A1 (CYP7A1) using HepaRG (AID 2283496)
In short: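 HepaRG cells plated 48 h, then switched to serum-free induction medium and exposed in duplicate for 48 h to 8-point half-log series from 100 uM in 0.5% DMSO. CYP7A1 mRNA by qRT-PCR (TaqMan), normalized to ACTB/GAPDH/POLR2A; bidirectional fit versus DMSO.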

[9] = read-out: Glutathione S-Transferase (GSTA2), GSTA2 (gene 2939); test: LTEA_HepaRG_GSTA2: Life Technologies and Expression Analysis (LTEA) Assay for Glutathione S-Transferase (GSTA2) using HepaRG (AID 2283497)
In short: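 Differentiated human HepaRG cells were exposed in duplicate for 48 h in serum-free induction medium, 8 points from 100 uM top in half-log steps, 0.5% DMSO. GSTA2 mRNA was measured by TaqMan qRT-PCR, normalized to ACTB, GAPDH and POLR2A; bidirectional fit versus DMSO.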

[10] = read-out: Glutamate-cysteine ligase catalytic (GCLC), GCLC (gene 2729); test: LTEA_HepaRG_GCLC: Life Technologies and Expression Analysis (LTEA) Assay for Glutamate-cysteine ligase catalytic (GCLC) using HepaRG (AID 2283498)
In short: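 Differentiated HepaRG cells exposed 48 h in serum-free induction medium, eight-point half-log series topping at 100 uM in 0.5% DMSO, duplicates. GCLC mRNA by qRT-PCR normalized to ACTB, GAPDH and POLR2A, fitted bidirectionally versus DMSO.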

[11] = read-out: growth arrest and DNA damage 45 (GADD45G), GADD45G (gene 10912); test: LTEA_HepaRG_GADD45G: Life Technologies and Expression Analysis (LTEA) Assay for growth arrest and DNA damage 45 (GADD45G) using HepaRG (AID 2283499)
In short: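 Concentration-response in HepaRG: 48 h dosing, 0.5% DMSO, highest level 100 uM. GADD45G expression by qRT-PCR, normalised to endogenous controls; bidirectional fit to DMSO.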

[12] = read-out: Glutamate-cysteine ligase regulatory (GCLM), GCLM (gene 2730); test: LTEA_HepaRG_GCLM: Life Technologies and Expression Analysis (LTEA) Assay for Glutamate-cysteine ligase regulatory (GCLM) using HepaRG (AID 2283500)
In short: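 Differentiated HepaRG cells exposed 48 h in serum-free induction medium to eight half-log concentrations up to 100 uM (0.5% DMSO). GCLM mRNA by TaqMan qRT-PCR, normalized to ACTB, GAPDH and POLR2A; bidirectional fit versus DMSO.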

[13] = read-out: Glutathione S-transferase M3 (GSTM3), GSTM3 (gene 2947); test: LTEA_HepaRG_GSTM3: Life Technologies and Expression Analysis (LTEA) Assay for Glutathione S-transferase M3 (GSTM3) using HepaRG (AID 2283501)
In short: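 Expression of GSTM3 is determined by qRT-PCR in human liver HepaRG cells treated 48 h with an 8-point half-log range from 100 uM in 0.5% DMSO.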

[14] = read-out: Heat shock 70 kDa protein 1 (HSPA1A), gene 3303; test: LTEA_HepaRG_HSPA1A: Life Technologies and Expression Analysis (LTEA) Assay for Heat shock 70 kDa protein 1 (HSPA1A) using HepaRG (AID 2283502)
In short: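 Human HepaRG cells in serum-free induction medium were exposed in duplicate for 48 h to 8 half-log concentrations, highest 100 uM, in 0.5% DMSO. HSPA1A mRNA read by TaqMan qRT-PCR, normalized to ACTB, GAPDH, POLR2A, fitted bidirectionally against DMSO.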

[15] = read-out: Hypoxia-inducible factor 1-alpha (Homo sapiens) (UniProt Q16665); test: LTEA_HepaRG_HIF1A: Life Technologies and Expression Analysis (LTEA) Assay for Hypoxia-inducible factor 1 (HIF1A) Trancription factor using HepaRG (AID 2283503)
In short: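 Differentiated HepaRG cells in serum-free induction medium exposed 48 h, in duplicate, to 8-point half-log series from 100 uM in 0.5% DMSO. HIF1A mRNA measured by TaqMan qRT-PCR, normalized to ACTB/GAPDH/POLR2A, fitted bidirectionally versus DMSO.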

[16] = read-out: 3-Hydroxy-3-Methylglutaryl-CoA Synthase 2 (HMGCS2), HMGCS2 (gene 3158); test: LTEA_HepaRG_HMGCS2: Life Technologies and Expression Analysis (LTEA) Assay for 3-Hydroxy-3-Methylglutaryl-CoA Synthase 2 (HMGCS2) using HepaRG (AID 2283504)
In short: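 This steatosis marker was read as HMGCS2 mRNA change in HepaRG cells treated 48 h with up to 100 uM chemical. Normalisation used housekeeping genes; activity in either direction was fitted relative to 0.5% DMSO vehicle.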

[17] = read-out: Ezrin (EZR), EZR (gene 7430); test: LTEA_HepaRG_EZR: Life Technologies and Expression Analysis (LTEA) Assay for Ezrin (EZR) using HepaRG (AID 2283491)
In short: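 EZR transcript levels came from Fluidigm qRT-PCR and were normalized to three housekeeping genes after 48 h chemical exposure of HepaRG cells. Dosing used an 8-point half-log series with a 100 uM top concentration in 0.5% DMSO, tested in duplicate; both directions were fitted versus vehicle.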

Measured: AC50

Sequence of Cytochrome P450 3A7 (Homo sapiens) (P24462 whole entry, looked up): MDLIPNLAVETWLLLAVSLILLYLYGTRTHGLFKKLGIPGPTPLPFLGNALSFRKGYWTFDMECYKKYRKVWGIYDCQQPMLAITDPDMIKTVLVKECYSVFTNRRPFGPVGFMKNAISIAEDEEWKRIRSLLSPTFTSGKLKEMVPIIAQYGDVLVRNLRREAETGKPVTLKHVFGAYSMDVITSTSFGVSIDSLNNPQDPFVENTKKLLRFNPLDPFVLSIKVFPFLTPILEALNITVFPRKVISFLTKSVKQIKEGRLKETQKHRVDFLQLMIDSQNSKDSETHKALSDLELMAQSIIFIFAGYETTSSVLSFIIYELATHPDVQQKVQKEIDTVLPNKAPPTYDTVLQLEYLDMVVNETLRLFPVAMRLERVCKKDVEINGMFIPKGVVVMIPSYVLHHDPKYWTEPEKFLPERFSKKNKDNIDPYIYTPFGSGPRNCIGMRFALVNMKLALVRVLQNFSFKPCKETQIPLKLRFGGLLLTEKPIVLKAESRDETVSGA
Sequence of Cytochrome P450 3A4 (Homo sapiens) (P08684 whole entry, looked up): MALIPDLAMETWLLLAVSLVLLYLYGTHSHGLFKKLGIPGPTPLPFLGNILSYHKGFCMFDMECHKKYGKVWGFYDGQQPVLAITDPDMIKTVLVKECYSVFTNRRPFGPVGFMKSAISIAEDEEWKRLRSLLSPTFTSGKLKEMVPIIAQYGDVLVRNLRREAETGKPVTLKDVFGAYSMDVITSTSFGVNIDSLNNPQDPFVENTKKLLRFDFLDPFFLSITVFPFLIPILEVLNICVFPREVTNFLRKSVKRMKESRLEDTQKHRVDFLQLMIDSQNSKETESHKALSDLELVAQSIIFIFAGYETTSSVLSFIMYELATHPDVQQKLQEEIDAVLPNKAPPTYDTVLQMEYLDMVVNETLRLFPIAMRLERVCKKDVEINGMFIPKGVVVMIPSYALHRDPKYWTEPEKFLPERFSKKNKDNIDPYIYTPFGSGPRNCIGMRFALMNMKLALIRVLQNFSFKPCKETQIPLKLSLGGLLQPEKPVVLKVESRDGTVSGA
Sequence of Hypoxia-inducible factor 1-alpha (Homo sapiens) (Q16665 whole entry, looked up): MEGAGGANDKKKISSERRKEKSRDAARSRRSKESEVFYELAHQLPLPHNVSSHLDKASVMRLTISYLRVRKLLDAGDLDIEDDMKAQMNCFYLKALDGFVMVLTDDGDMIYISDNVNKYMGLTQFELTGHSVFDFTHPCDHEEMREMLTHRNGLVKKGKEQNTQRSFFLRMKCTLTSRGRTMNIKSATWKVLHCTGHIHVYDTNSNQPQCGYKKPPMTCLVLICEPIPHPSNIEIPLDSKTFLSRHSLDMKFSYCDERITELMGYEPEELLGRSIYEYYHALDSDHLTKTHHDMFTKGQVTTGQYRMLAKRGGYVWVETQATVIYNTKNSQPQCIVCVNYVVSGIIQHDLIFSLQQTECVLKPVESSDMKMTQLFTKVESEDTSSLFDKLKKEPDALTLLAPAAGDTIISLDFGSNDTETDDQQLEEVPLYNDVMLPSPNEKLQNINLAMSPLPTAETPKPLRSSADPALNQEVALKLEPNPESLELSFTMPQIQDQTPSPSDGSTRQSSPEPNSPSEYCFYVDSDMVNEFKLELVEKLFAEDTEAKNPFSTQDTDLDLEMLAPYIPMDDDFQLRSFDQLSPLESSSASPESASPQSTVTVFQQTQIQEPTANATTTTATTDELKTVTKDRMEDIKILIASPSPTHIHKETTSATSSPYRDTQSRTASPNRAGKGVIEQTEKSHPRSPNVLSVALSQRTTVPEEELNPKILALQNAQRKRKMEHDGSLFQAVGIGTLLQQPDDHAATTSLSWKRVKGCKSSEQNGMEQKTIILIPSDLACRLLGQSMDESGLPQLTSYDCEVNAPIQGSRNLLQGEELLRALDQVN

C=CC(=C)CCC=C(C)C
not listed: [17]
inactive: all other assays above

Cc1ccc(S(=O)(=O)O)cc1C
inactive: all assays above

C1=CCCC=CCCC=CCC1
not listed: [17]
inactive: all other assays above

COC(=O)c1c(Cl)c(Cl)c(C(=O)OC)c(Cl)c1Cl
not listed: [17]
inactive: all other assays above

CC1(C)C(=O)N(Br)C(=O)N1Br
not listed: [17]
inactive: all other assays above

Clc1nc(Cl)c(Cl)c(Cl)c1Cl
not listed: [17]
inactive: all other assays above

CCCN(C1CCN(C(=O)C2CCNCC2)CC1)[C@@H]1CCc2ccc(OC)cc2C1
active: CYP2E1 (gene 1571) 67.4 µM | CYP4A11 (gene 1579) 90.7 µM | [1] 86.7 µM | [2] 50 µM | [5] 86.4 µM | CYP3A5 (gene 1577) 80.3 µM | [6] 83.5 µM | [7] 88.2 µM | [8] 77.3 µM | [9] 81 µM | [10] 50 µM | [13] 50 µM | [14] 79.6 µM | [15] 88.2 µM
inactive: [3] | [4] | [11] | [12]

CN(C)c1ccc(Cc2ccc(N(C)C)cc2)cc1
active: CYP2E1 (gene 1571) 50 µM | CYP4A11 (gene 1579) 89 µM | [1] 2.5 µM | [5] 11.6 µM | [7] 50 µM | [11] 50 µM | [16] 88.4 µM
not listed: [17]
inactive: all other assays above

CCCCCCCCCCCCCCCO
not listed: [17]
inactive: all other assays above
